Test results published in the supplement of paper PMC13380429.
Unmarked numbers belong to inactive results.

Test system: Vero E6 infected with SARS-CoV-2
Experiment: inhibition of SARS-CoV-2 cytopathic effect; higher = more antiviral protection, active = above 15
Conditions: 48 h

Row | SMILES | inhibition of SARS-CoV-2 cytopathic effect (1 nM) [%] | inhibition of SARS-CoV-2 cytopathic effect (8.33 nM) [%] | inhibition of SARS-CoV-2 cytopathic effect (100 nM) [%] | inhibition of SARS-CoV-2 cytopathic effect (833.33 nM) | inhibition of SARS-CoV-2 cytopathic effect (10000 nM)
1 | Nc1ncnc2c1ncn2[C@@H]1O[C@H](CO)[C@@H](O)[C@H]1O [adenosine] | 2.02 | 3.5 | 0.67 | -1.84% | 1.06%
2 | Nc1nc(N)c2nc(-c3ccccc3)c(N)nc2n1 [triamterene] | 0.51 | 2.72 | 4.04 | 0.17% | -2.92%
3 | COc1cc2c(=O)c(-c3ccc(O)cc3)coc2cc1O [glycitein] | 1.2 | -0.34 | -0.96 | -2.13% | -1.58%
4 | C#C[C@]1(OC(C)=O)CC[C@H]2[C@@H]3CCC4=CC(=O)CC[C@@H]4[C@H]3CC[C@@]21C [norethindrone-acetate] | 0.09 | 0.03 | -1.33 | 0.02% | 1.02%
5 | COc1cc2ncnc(Nc3cccc(Cl)c3)c2cc1OC [tyrphostin-AG-1478] | -0.71 | -1 | -7.3 | -11.1% | 17.9% (active)
6 | Cc1cccc(-c2nn3c(c2-c2ccnc4ccc(C(N)=O)cc24)CCC3)n1 | 0.85 | -0.43 | -0.97 | -0.85% | -1.59%
7 | O=C(NCNC(=O)NC1C(=O)NC(=O)N1CO)NC1C(=O)NC(=O)N1CO (stereo not given) [imidurea] | -0.15 | 0.45 | -1.76 | -1.38% | 0.38%
8 | CNCc1ccc(-c2cc(-c3nc(-c4ccc(S(=O)(=O)C(C)C)cc4)cnc3N)on2)cc1 | 0.45 | 3.25 | 1.09 | 24.5% (active) | 25.2% (active)
9 | O=C(O)c1ccc(CN2CCC(CN[C@@H]3C[C@H]3c3ccccc3)CC2)cc1 | 0.72 | 1.52 | 1.24 | 3.6% | 2.94%
10 | COc1ccc(OC)c(CN(C(C)=O)c2cc(F)ccc2Oc2ccccc2)c1 | 1.17 | -0.16 | 4.26 | 3.55% | 2.47%
11 | N#CCC1(n2cc(-c3ncnc4[nH]ccc34)cn2)CN(C2CCN(C(=O)c3ccnc(C(F)(F)F)c3F)CC2)C1 [itacitinib] | 1.05 | 1.83 | 0.96 | -0.18% | -3.04%
12 | O=C(O[C@H]1[C@H](OC(=O)c2cccnc2)[C@@H](OC(=O)c2cccnc2)[C@H](OC(=O)c2cccnc2)[C@@H](OC(=O)c2cccnc2)[C@H]1OC(=O)c1cccnc1)c1cccnc1 [inositol-hexanicotinate] | 2.01 | 3.15 | 2.82 | 0.04% | 0.85%
13 | COc1cc(NS(C)(=O)=O)ccc1Nc1c2ccccc2nc2ccccc12 [amsacrine] | -2.31 | 1.72 | -0.21 | -6.01% | -5.76%
14 | Cc1cccc(C)c1NC(=O)CN1CCCCCC1 [pincainide] | -3.17 | -5.99 | -2.63 | -1.95% | 0.04%
15 | O=C(O[C@H]1C[N+]2(CCCOc3ccccc3)CCC1CC2)C(O)(c1cccs1)c1cccs1 [aclidinium] | -0.75 | -1.25 | -2.4 | 1.93% | 1.6%
16 | C[C@H](Nc1ncnc2[nH]cnc12)c1cc2ccc(F)cc2nc1-c1ccccn1 | 0.375 | 4.37 | 4.2 | 1.33% | -3.42%
17 | Cc1c(F)cccc1NC(=O)Nc1ccc(Cl)c(S(=O)(=O)[C@H]2CCCNC2)c1O [danirixin] | -0.94 | -0.94 | -0.32 | -0.62% | 2.67%
18 | COc1cc(OC)c2c(=O)[nH]c(-c3cc(C)c(OCCO)c(C)c3)nc2c1 [apabetalone] | -0.27 | 0.93 | 2.32 | -1.57% | -0.84%
